Measurements as given in the supplement of paper PMC10849652.
Of roughly 7,900 targets only a part is listed; those with a hit were picked by preference. About 0.6% of all pairs of compound and target were hits.

Compound: Cc1sc2c(c1C)C(c1ccc(Cl)cc1)=N[C@@H](CC(=O)OC(C)(C)C)c1nnc(C)n1-2
Experiment: log2 fold change, soluble protein after heating vs DMSO (PISA); higher = thermal stabilisation; K562 cells, 10 uM, 30 min; active = over 0.2 and 3.5 SD of the protein, either way, in both replicates (recomputed)
In short: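 K562 cells at 2×10^6 cells/mL were treated with 10 μM compound for 30 min. Aliquots were heated for 3 min across 48°C-58°C, pooled, and extracted in PBS with 0.5% NP-40 at 4°C; soluble protein was the supernatant after 21,000xg for 90 min. Soluble protein was quantified by TMTpro 16plex LC-MS/MS with channel sums equalised, and reported as log2 fold change in thermal stability against DMSO controls, with values from duplicates.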

UniProt Q9NRP0, sequence (Q9NRP0 whole entry, looked up): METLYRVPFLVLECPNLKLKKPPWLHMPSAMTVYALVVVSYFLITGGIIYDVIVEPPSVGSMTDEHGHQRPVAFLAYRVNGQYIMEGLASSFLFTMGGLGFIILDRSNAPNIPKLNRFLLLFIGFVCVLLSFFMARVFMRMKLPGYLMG
UniProt Q99747, sequence (Q99747 whole entry, looked up): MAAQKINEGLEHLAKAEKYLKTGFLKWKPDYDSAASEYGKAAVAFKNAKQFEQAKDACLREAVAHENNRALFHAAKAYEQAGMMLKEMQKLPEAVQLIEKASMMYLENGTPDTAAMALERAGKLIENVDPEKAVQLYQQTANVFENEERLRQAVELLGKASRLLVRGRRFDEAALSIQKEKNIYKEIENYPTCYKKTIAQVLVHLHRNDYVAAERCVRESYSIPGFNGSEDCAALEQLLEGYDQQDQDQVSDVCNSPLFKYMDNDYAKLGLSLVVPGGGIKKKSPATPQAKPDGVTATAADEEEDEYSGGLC
UniProt O75607, sequence (O75607 whole entry, looked up): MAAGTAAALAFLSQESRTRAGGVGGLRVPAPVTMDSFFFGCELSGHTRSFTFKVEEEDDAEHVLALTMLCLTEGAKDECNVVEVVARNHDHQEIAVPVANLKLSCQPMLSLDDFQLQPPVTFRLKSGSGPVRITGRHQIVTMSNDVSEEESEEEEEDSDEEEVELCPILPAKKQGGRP
UniProt Q9HBL8, sequence (Q9HBL8 whole entry, looked up): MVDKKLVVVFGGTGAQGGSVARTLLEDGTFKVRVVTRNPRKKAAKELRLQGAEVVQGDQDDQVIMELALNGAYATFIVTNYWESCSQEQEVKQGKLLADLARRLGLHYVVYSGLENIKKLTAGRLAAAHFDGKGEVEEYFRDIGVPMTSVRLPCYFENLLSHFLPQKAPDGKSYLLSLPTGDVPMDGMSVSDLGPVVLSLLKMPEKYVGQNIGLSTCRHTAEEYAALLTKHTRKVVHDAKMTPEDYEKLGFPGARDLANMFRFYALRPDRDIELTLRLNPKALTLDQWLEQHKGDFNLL
UniProt O15460, sequence (O15460 whole entry, looked up): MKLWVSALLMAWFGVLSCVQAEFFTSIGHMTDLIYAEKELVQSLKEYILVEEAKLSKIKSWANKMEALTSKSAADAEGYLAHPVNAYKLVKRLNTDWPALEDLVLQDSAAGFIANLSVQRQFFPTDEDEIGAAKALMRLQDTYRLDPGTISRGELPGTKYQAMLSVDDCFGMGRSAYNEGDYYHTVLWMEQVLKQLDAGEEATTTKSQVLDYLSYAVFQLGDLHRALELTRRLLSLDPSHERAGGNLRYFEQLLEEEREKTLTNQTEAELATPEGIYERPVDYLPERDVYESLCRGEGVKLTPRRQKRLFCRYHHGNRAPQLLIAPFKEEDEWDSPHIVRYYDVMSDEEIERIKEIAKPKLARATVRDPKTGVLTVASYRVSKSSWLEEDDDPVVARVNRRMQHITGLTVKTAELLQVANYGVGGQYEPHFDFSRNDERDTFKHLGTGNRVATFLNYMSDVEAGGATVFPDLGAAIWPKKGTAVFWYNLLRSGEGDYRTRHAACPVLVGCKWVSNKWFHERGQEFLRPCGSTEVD
UniProt P55786, sequence (P55786 whole entry, looked up): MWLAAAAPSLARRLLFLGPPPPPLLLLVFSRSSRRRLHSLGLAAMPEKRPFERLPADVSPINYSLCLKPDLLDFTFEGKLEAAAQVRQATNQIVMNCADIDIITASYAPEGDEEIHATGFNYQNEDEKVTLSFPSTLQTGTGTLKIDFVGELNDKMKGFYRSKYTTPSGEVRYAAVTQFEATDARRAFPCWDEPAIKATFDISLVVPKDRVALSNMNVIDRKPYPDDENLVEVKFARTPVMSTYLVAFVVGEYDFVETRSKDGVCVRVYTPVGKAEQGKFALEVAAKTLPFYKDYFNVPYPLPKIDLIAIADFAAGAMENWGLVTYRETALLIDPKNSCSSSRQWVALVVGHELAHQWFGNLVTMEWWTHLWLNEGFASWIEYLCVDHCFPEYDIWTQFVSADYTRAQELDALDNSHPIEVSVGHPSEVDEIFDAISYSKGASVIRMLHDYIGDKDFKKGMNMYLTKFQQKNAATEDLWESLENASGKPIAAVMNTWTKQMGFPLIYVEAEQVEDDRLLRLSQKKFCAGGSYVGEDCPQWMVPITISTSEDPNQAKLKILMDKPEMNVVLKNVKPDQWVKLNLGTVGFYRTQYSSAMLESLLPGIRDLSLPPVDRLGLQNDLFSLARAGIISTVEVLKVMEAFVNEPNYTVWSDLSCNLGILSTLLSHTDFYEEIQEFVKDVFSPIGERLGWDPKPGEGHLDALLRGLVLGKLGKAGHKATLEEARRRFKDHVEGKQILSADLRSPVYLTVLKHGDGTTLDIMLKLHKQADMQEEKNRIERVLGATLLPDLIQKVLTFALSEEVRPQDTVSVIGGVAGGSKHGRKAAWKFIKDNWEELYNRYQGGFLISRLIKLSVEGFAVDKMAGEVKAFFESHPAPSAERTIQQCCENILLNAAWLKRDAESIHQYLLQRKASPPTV
UniProt Q9HAN9, sequence (Q9HAN9 whole entry, looked up): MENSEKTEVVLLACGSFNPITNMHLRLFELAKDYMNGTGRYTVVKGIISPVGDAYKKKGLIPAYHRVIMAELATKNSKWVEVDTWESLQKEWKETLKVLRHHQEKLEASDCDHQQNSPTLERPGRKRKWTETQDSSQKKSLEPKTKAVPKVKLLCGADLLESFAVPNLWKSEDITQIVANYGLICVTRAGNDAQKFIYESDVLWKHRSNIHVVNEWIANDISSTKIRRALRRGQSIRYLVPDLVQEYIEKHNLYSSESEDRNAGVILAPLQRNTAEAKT
UniProt Q12968, sequence (Q12968 whole entry, looked up): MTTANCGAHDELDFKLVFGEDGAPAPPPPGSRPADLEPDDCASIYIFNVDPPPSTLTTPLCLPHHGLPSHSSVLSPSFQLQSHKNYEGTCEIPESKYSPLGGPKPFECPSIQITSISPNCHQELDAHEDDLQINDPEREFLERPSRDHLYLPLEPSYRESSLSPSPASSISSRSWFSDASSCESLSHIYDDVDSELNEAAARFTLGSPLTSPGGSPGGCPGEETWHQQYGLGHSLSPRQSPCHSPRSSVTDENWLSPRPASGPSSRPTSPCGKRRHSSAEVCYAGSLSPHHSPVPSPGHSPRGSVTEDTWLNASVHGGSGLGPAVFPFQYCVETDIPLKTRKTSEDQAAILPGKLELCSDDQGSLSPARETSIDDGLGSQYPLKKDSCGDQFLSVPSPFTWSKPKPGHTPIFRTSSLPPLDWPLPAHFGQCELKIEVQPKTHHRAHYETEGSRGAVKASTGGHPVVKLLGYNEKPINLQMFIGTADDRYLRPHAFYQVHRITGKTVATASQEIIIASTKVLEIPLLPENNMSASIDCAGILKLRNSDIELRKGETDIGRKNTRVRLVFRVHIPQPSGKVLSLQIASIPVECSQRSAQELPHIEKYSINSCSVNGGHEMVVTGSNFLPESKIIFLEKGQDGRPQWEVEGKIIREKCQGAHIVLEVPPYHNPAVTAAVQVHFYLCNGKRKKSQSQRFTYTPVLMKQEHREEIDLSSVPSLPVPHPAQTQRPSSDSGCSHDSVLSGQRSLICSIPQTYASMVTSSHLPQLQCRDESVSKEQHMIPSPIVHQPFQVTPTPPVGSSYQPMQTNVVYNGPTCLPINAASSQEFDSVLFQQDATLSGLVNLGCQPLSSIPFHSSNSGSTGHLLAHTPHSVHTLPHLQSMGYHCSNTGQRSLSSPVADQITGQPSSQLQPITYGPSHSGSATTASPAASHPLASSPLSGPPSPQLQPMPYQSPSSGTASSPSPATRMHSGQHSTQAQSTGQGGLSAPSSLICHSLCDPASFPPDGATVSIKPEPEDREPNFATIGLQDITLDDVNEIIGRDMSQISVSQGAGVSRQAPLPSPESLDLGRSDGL
UniProt Q13423, sequence (Q13423 whole entry, looked up): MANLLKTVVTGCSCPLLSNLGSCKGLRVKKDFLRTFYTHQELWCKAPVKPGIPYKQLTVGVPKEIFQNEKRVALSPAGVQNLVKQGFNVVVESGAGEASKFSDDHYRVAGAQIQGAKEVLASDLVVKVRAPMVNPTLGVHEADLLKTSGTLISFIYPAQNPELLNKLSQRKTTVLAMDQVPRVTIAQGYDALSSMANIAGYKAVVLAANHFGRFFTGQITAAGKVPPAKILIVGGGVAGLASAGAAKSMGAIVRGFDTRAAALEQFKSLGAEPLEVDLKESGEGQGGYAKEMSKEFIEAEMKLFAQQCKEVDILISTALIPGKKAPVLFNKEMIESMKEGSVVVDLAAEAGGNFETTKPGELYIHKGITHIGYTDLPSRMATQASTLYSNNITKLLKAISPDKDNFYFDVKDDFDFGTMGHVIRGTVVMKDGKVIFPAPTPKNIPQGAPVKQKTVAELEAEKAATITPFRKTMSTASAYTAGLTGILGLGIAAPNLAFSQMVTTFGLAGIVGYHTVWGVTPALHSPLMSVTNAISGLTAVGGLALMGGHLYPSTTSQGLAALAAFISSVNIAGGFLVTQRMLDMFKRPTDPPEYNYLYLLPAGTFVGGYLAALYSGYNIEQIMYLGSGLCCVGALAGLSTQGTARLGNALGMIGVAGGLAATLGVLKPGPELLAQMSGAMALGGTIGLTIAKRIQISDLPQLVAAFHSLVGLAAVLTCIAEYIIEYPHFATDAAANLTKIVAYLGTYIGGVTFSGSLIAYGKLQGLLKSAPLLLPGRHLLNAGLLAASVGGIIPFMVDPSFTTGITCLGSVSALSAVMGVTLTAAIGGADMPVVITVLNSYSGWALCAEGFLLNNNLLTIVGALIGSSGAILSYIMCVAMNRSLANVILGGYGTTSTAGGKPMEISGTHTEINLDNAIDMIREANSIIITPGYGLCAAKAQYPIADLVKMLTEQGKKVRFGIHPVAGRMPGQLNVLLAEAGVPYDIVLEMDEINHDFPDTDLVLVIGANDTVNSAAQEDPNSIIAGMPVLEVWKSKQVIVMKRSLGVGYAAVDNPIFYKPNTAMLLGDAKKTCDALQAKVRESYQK

Row | Target | log2 fold change
1 | OSTM1 (UniProt Q86WC4) | -0.091 (inactive)
2 | NNT (UniProt Q13423) | -0.028 (inactive)
3 | MRPS24 (UniProt Q96EL2) | 0.148 (inactive)
4 | NFX1 (UniProt Q12986) | 0.115 (inactive)
5 | NDUFB10 (UniProt O96000) | -0.031 (inactive)
6 | NMU (UniProt P48645) | 0.066 (inactive)
7 | NFATC3 (UniProt Q12968) | 0.16 (inactive)
8 | OSTC (UniProt Q9NRP0) | -0.213 (inactive)
9 | NPM3 (UniProt O75607) | 0.107 (inactive)
10 | NHLRC2 (UniProt Q8NBF2) | 0.009 (inactive)
11 | NMNAT1 (UniProt Q9HAN9) | 0.304 (inactive)
12 | MTHFD1 (UniProt P11586) | -0.013 (inactive)
13 | MRPS18B (UniProt Q9Y676) | 0.127 (inactive)
14 | NMRAL1 (UniProt Q9HBL8) | -0.139 (inactive)
15 | MON1B (UniProt Q7L1V2) | -0.008 (inactive)
16 | NUP205 (UniProt Q92621) | -0.043 (inactive)
17 | MRPS12 (UniProt O15235) | 0.093 (inactive)
18 | NR2C2 isoform 2 (UniProt P49116) | 0.042 (inactive)
19 | NAPG (UniProt Q99747) | -0.023 (inactive)
20 | P4HA2 (UniProt O15460) | -0.007 (inactive)
21 | NEDD4L (UniProt Q96PU5) | 0.054 (inactive)
22 | NPEPPS (UniProt P55786) | -0.003 (inactive)
23 | MRPS33 (UniProt Q9Y291) | 0.098 (inactive)
